# The sample as a whole holds a higher share of hits than the screen did.
# CBX7 AlphaScr: CBX7 inhibition, primary AlphaScreen | O95931 | AlphaScreen His6-CBX7 / biotin-H3K27me3 peptide binding; stronger effect = lower value | normalised signal (fraction of DMSO) (no concentration beside the values) | 66,000 tested, 1.1% active | AID 1224903; in the data active means normalised signal below about 0.5
# Target sequence (O95931 whole entry, looked up): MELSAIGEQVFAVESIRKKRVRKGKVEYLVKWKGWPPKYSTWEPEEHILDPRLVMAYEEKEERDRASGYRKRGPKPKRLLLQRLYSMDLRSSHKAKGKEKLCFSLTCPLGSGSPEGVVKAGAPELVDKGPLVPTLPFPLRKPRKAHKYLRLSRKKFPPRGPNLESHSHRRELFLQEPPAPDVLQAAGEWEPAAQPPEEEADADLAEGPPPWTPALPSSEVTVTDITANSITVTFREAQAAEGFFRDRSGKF
# * = called active by the depositor.
SMILES,CBX7 AlphaScr
CCc1ccc2nc(Nc3nc(COC)cc(=O)[nH]3)nc(C)c2c1,0.99
COc1ccc(CCCc2nnc(SCC(=O)Nc3cc(C)ccc3C)o2)cc1,0.98
CCN(c1ccccc1)S(=O)(=O)c1ccc(C(=O)Nc2nnc(C)o2)cc1,0.052*
COc1ccc(-c2n[nH]c(C)c2-c2ccc(F)cc2)c(O)c1,0.74
Cc1nnc(NC(=O)c2ccc(S(=O)(=O)N3CCCC3)cc2)o1,0.024*
COc1ccc(S(=O)(=O)N(C)CCc2ccccn2)cc1,0.94
COc1cccc(-n2c(-c3ccc(C)cc3)cc3c2CC(C)(C)CC3=O)c1,0.35*
COc1cc(Nc2nc(-c3cc(C)ccc3C)cs2)c(OC)cc1Cl,0.69
COc1ccc(-c2noc(CCC(=O)NCCCOC(C)C)n2)cc1,0.89
CCC(Sc1nc2ccccc2[nH]1)C(=O)Nc1cc(C)on1 (stereo unspecified),0.96
Cc1ccn2c(Nc3ccc4c(c3)OCO4)c(-c3ccccn3)nc2c1,0.034*
CCc1nnc(NC(=O)c2ccc(S(=O)(=O)N(CC)Cc3ccccc3)cc2)o1,0.76
CC(NS(=O)(=O)c1cccc2cccnc12)c1ccccc1 (stereo unspecified),1
CCOc1ccc(N2C(=O)CC(NCCc3ccccn3)C2=O)cc1 (stereo unspecified),0.86
COc1ccc(C2Nc3ccc4ncccc4c3C3=C2C(=O)CCC3)cc1OC (stereo unspecified),1
CCc1cc(-c2[nH]ncc2Oc2ccccc2)c(O)cc1OC,0.66
COc1ccc(CNC(=O)C2CCC(=O)N2C(C)C)c(OC)c1 (stereo unspecified),0.91
Cc1ccc2c(c1)c(C)nn2Cc1ccccc1Cl,1.1
CCC(=O)N1CCc2cc(S(=O)(=O)NCCC(=O)N3CC(C)CC(C)C3)ccc21 (stereo unspecified),1
CCN(CC)S(=O)(=O)c1cccc(C(=O)Nc2nc(-c3ccccc3)cs2)c1,1
COc1ccc(-c2c(-c3ccc(OC)cc3O)n[nH]c2C)cc1,0.66
CCOC(=O)c1ccc(Nc2nnc(C(C)(C)C)c(=O)[nH]2)cc1,0.5*
COc1ccc(-c2csc(Nc3cccc(C(F)(F)F)c3)n2)cc1F,0.75
O=C(Cc1cccs1)Nc1cccc(-c2nc3ccccc3o2)c1,1
CCOc1ccc(N(C)S(=O)(=O)c2ccc3[nH]cc(C(=O)NCCCOC)c(=O)c3c2)cc1,1
SMILES,CBX7 AlphaScr
COc1ccc(OC)c(NC(=O)Cn2cc(S(=O)(=O)c3ccc(F)cc3)c(=O)c3ccccc32)c1,0.92
COc1ccc(-c2nc(-c3ccccc3)c(-c3ccccc3)[nH]2)c(OC)c1,0.37*
Cc1ccc2nc(-c3c[nH]c4ccccc34)c(Nc3ccc4c(c3)OCO4)n2c1,0.92
O=c1c2ccccc2nc(/C=C/c2ccc(OCc3ccc(Cl)c(Cl)c3)cc2)n1-c1cccc(F)c1,1.1
Cc1ccccc1Nc1nc(C(F)(F)F)c(-c2cccc3ccccc23)s1,1.1
Clc1ccc(-c2csc(Nc3ccc4ccccc4c3)n2)cc1Cl,0.59
OC(CCN1CCOCC1)(c1ccccc1)c1ccc(Cl)cc1 (stereo unspecified),1.1
Cc1ccccc1OC1C(=O)N(c2ccc(F)cc2)C1c1ccc2c(c1)OCO2 (stereo unspecified),0.91
CCc1ccc2nc(N3CCC(C(=O)NCCN(C)C)CC3)sc2c1,1.6
Cc1ccc(OCCn2c(C3CC(=O)N(c4cccc(C)c4C)C3)nc3ccccc32)cc1 (stereo unspecified),0.79
CCCc1cc(C(=O)Nc2c(C)nn(Cc3ccc(F)cc3)c2C)no1,1
CCN1CCn2c3c(c4cc(Cl)ccc42)CCCC31 (stereo unspecified),0.98
CCc1ccccc1NC(=O)c1cc(S(=O)(=O)N2CCC(C)CC2)ccc1F,1.1
Oc1cccc(Nc2nc(-c3ccncc3)cs2)c1,0.77
COc1ccc(-c2[nH]c(-c3cc(OC)c4c(c3)OCO4)nc2-c2ccccc2)cc1,0.68
COC(=O)c1c[nH]n2c(NCCc3ccccc3)c(-c3ccc(F)cc3)nc12,0.89
COc1ccc(NC(=O)C2CCN(c3nnc(-n4cccc4)s3)CC2)cc1OC,0.77
CCc1cc2c(oc(=O)c3ccccc32)c(CN2CCN(C)CC2)c1O,0.34*
Cc1nc2ccccn2c1-c1csc(Nc2ccc(Br)cc2)n1,1
Cc1ccc(-c2nnc(Nc3cccc(O)c3)c3ccccc23)cc1S(N)(=O)=O,0.93
COC(=O)c1c[nH]n2c(NC3CCC(C)CC3)c(-c3ccc(F)cc3)nc12 (stereo unspecified),0.25*
Cc1c(C)n(CC(O)CN2CCCCCC2)c2ccccc12 (stereo unspecified),1
Cc1oc(-c2ccc(Cl)cc2)nc1CSCC(=O)NC1CC1,1.1
COc1cccc(C(=O)Nc2cc(-c3nc4ccccc4o3)ccc2OC)c1,1

# Source: PubChem BioAssay (Bradner/Qi Labs at DFCI)
